The target in this experiment is Shiga toxin 2 (Escherichia coli O157:H7) (UniProt P09385+P09386). Nature of the experiment: E. coli 0.157:H7 Shiga Toxin SOP - stx2 screening assay. Type of experiment: functional. More on the design: scale not given: direction of the effect not stated beside the values. To be noted: 30 µM.
Turning to `Cc1nn(C)c(Cl)c1C(=O)NCC(c1ccsc1)N(C)C` (stereo not given), the Percent Effect was -7.76%.

Take `CC(C)N1CC(C(=O)NCCOc2ccc3c(c2)OCO3)CC1=O` (stereo not given): the Percent Effect is 13.8%.

Take `Cn1ncc2c1NC(=O)CC2c1ccc(O)cc1` (stereo not given): the Percent Effect is -13.8%.

`COC(=O)CNC(=O)CSCc1nc(O)c2c(C)c(C)sc2n1`: the Percent Effect is -18.2%.

As for `O=C(CN1CCOC(Cn2cccn2)C1)Nc1nccs1` (stereo not given), the Percent Effect is -17.3%.

(Values after ChEMBL document CHEMBL3988442, “University of Dundee, Small-Polar-MMV Screening Library” (2021).)
